Test results reported in ChEMBL document CHEMBL3988442, “University of Dundee, Small-Polar-MMV Screening Library” (2021).
The whole screen tested about 48,000 compounds, of which about 13,000 (27%) showed an effect of 50% or more. The list shows a part of the results.

System: Wolbachia pipientis
Assay: Anti-Wolbachia Cell-Based Screen
Format: functional
Set-up: scale not given: in the data most compounds retested in dose-response had high values
Details: 5 µM

Compound	Percent Effect
Cn1cc(CN2CCC[C@]3(C(=O)O)CN(c4ncccn4)C[C@@H]3C2)cn1.O=C(O)C(F)(F)F	8.279%
CO[C@@H]1CCN(S(=O)(=O)c2cccs2)[C@H]1Cc1cccnc1.O=C(O)C(F)(F)F	5.775%
COc1ccc2c(c1)C(=O)CC1(CCN(Cc3ccc(F)cc3)CC1)O2	107.4%
COc1ccc(CN2CCN(Cc3nccn3C)C(C)C2)cc1F (configuration not stated)	3.11%
COc1cc2nc3n(c(=O)c2cc1OC)CCN(C(C)=O)CC3	-0.7868%
N#CC1(NC(=O)c2nccc3ccccc23)CCC1	2.644%
CN(C)Cc1nc(-n2cnc(C(=O)NC3CCCC3)c2)n2ccccc12	115.9%
N#Cc1ccc(NCc2cc3n(n2)CCCN(C(=O)C2CCC2)C3)nc1	102.7%
c1coc(CN2CCC3(CC2)CC(N2CCCC2)CO3)c1 (configuration not stated)	-47.38%
CC(C)(C)CCNc1nccc(-c2c[nH][nH]c2=O)n1	100.4%
CNC(=O)[C@@H]1C[C@@H](NC(=O)Cc2cccs2)CN1C1CCOCC1	0.5082%
CCc1ccsc1C(=O)N1CCN(CC(C)O)CC1 (configuration not stated)	130.8%
COc1ccc(CNC(=O)N2CCOCC2C2CC2)c(C)c1 (configuration not stated)	-4.702%
Cn1ccc(-c2cc(C(=O)N3CCCCC3)c3ccccn23)n1	111.2%
CNC(=O)c1cccc(C2CNCCN2C(=O)c2ccn(C)n2)c1 (configuration not stated)	140.8%
O=C(CN1CCCC1CC(=O)c1ccccc1)NCc1ccccn1 (configuration not stated)	107.5%
CCc1[nH]ncc1C(=O)N1CCN(c2nccc(OC)n2)CC1	-7.097%
N[C@H]1CN(CCCOc2ccccc2)C[C@@H]1C1CC1	-13.64%
CCOCCN1Cc2cnn(C)c2C(COCC)C1.O=C(O)C(F)(F)F.O=C(O)C(F)(F)F (configuration not stated)	-55.01%
Cc1ccc(C)c(OCc2nnc(SCC3CCCN(C)C3)o2)c1 (configuration not stated)	-6.886%
COc1ccc(-c2nnc(C(C)N3CCOC(C)(C)C3)o2)cc1 (configuration not stated)	-4.024%
Cc1c(C(=O)NC2CCCOC2)nnn1-c1ccc(Cl)cc1F (configuration not stated)	-27.09%
Cl.O=C(NCCn1nc(C2CCNC2)c2cccnc21)C1CCC1 (configuration not stated)	119.3%
CCOCC(=O)N1CCC(Oc2ccc(C(F)(F)F)cn2)CC1	5.97%
CNc1cc2c(nn1)CCN(C(=O)c1ccccc1-n1cccn1)C2	88.38%

Compound	Percent Effect
COc1cccc(C(=O)N2CCCC(C(=O)CCc3ccccc3)C2)c1 (configuration not stated)	-1.62%
CC1CCCCN1CCNC(=O)c1ccccc1N1CCOCC1 (configuration not stated)	19.03%
Cc1cc(C(=O)N[C@@H]2CCNC[C@H]2O)ccc1Cl	-15.13%
CS(=O)(=O)c1ccc(CNC2CCCN(c3cccnn3)C2)cc1 (configuration not stated)	6.689%
Cc1nccn1C1CCCN(C(=O)c2ccc3c(c2)OCCCO3)C1 (configuration not stated)	112.3%
CCOC[C@H]1CC[C@H]2[C@H](CCN2S(=O)(=O)Cc2ccccc2)O1	-6.562%
Cc1cc(C(=O)N(Cc2c(C)nn(C)c2C)C(C)C)nc(C)n1	12.98%
O=C(c1ncoc1C1CCCO1)N1CC2(CCCC2)c2ccccc21 (configuration not stated)	-7.876%
CCS(=O)(=O)N1CC[C@@H]2[C@H]1CCC(=O)N2CCOC	101.4%
CCc1nc(CN2CCCN(C(=O)c3cncnc3C)CC2)cs1	14.37%
Cc1noc(C)c1-c1nc(C2CCCN(CCC(N)=O)C2)ccc1CO (configuration not stated)	98.23%
CN(Cc1cnn(C)c1)C(=O)NCc1csc(Br)c1	2.853%
Cc1nc(CNC(=O)NCCc2ccc(N(C)C)cc2)cs1	2.73%
O=C(NCCNCC1CNc2ccnn2C1)c1ccc(F)cc1 (configuration not stated)	-19.45%
O=C(NC[C@H]1OC[C@@H](NC(=O)c2ccccc2)[C@@H]1O)c1ccncc1	-2.654%
O=C(c1ccnnc1)N1C[C@H](Oc2cccnc2)[C@H]2OCCC[C@H]21	-6.406%
O=C(NCCNC(=O)C1Cc2cc(F)ccc2O1)C1CCCCC1 (configuration not stated)	14.96%
Cc1ccc(C(=O)N2CCc3ncccc3C2)cc1N1CCNC1=O	0.3953%
CC(CS(C)(=O)=O)N(C(=O)CCc1ccsc1)C1CC1 (configuration not stated)	-7.747%
CN1CCC(NC(=O)[C@H]2CC[C@@H]3[C@@H](CCN3c3ncccn3)O2)CC1.O=C(O)C(F)(F)F.O=C(O)C(F)(F)F	7.6%
Cc1cc(C(=O)N2CCCC(c3nccn3Cc3cscn3)C2)on1 (configuration not stated)	-8.995%
Cn1ccnc1CN1CCCN(C(=O)c2ccc3[nH]cnc3c2)CC1	100.5%
O=C(c1c2c(N3CCCC3)ncnc2n2ccccc12)N1CCOCC1	-6.579%
Cn1c(=O)ccn(CC(=O)N2CCCC(n3cccn3)C2)c1=O (configuration not stated)	-17.99%
Cc1noc(C)c1C(=O)N1CCC(c2[nH]ncc2S(C)(=O)=O)C1 (configuration not stated)	95.01%

Compound	Percent Effect
CC(C)NC(=O)C[C@H]1[C@H]2CN(C(=O)Cc3ccccn3)C[C@@H]12.O=C(O)C(F)(F)F	0.3737%
Cc1ccc(N2CCCN(C(=O)c3cccc4c3ccn4C)CC2)nn1	-26.18%
N#Cc1c(Cl)nsc1NCc1ccc(N2CCSCC2)cc1	-6.213%
O=C(c1cnccn1)N1CC(S(=O)(=O)c2ccc(Cl)cc2)C1	115.9%
CC(=O)N1CC(C)CN(C(=O)c2cscn2)c2ccccc21 (configuration not stated)	95.98%
CC(C)OC(=O)N1CCC(Nc2ncc(Br)cn2)CC1	-1.588%
CN(C)C(=O)CN1C[C@@H]2CC[C@H](C1)N(Cc1ccc(Cl)cc1Cl)C2	-35.05%
Cc1cnn(CCNCC(=O)Nc2ccc(Cl)cn2)c1	6.715%
Cc1cc(OCC(=O)N2CCCC(c3noc(C)n3)C2)no1 (configuration not stated)	0.3444%
CN(C)CCn1c(=O)n(C)c(=O)c2ccccc21.Cl	110%
CNC(=O)N1CC[C@@H]2CN(Cc3cccc(OC)c3)S(=O)(=O)[C@@H]2CC1	89.38%
CCC(C(=O)NC1CCCCC1)n1cccc(OC)c1=O (configuration not stated)	-2.043%
CCN1C[C@H]2CCN(C(=O)c3cc[nH]n3)CC[C@H]2S1(=O)=O	7.026%
CN(Cc1n[nH]c2c1CCCC2)C(=O)c1cccc(CCC(C)(C)O)c1	-30.85%
NC(=O)N1CCCN(C(=O)Nc2cc(-n3cccc3)ccc2F)CC1	-14.58%
COCCC1(C(=O)O)CCCN(Cc2cc3c(cc2Cl)OCO3)C1 (configuration not stated)	4.782%
CCn1cc(NC(=O)NCC2(N3CCOCC3)CCSC2)cn1 (configuration not stated)	-22.54%
c1cn2c(n1)CO[C@@H](CNCc1ccc3c(c1)OCO3)C2	-4.812%
O=C(c1ccccn1)N1CCc2ncnc(N3CCOCC3)c2CC1	-1.06%
Cc1cnc(-c2nc(O)c3c(n2)CN(C(=O)C2CC2)CC3)cn1	165.3%
Cc1nccn1C1CCCN(C(=O)c2cnn(C)c2C2CC2)C1 (configuration not stated)	89.3%
Cc1cc(=O)[nH]c(SCC(=O)N(C)CC2Cc3ccccc3CN2C)n1 (configuration not stated)	-1.755%
Clc1cc(N2CCC(N3CCCC3)CC2)nc2[nH]ccc12	113%
CC(=O)NCc1noc2c1CN(Cc1cccs1)CC2	-5.877%
COC(=O)C(C)NC(=O)CSCc1nc(O)c2cc(C(C)C)sc2n1 (configuration not stated)	3.354%

Compound	Percent Effect
CN1CCC(O)(CCNC(=O)[C@@]23CNC[C@@H]2CN(C2CCCC2)C3)CC1	-8.037%
Cn1cccc1C(=O)N1CC[C@H]2[C@@H]1CCC(=O)N2CC1CC1	-7.905%
CC(c1cncs1)N(C)Cc1ccc(CCC(C)(C)O)cc1 (configuration not stated)	-1.575%
CN1CCC(C(=O)N2CCCN(c3cccnn3)CC2)C1 (configuration not stated)	-4.749%
Cc1cc(C)n(-c2ccc(C(C)NS(=O)(=O)CCCS(C)(=O)=O)cc2)n1 (configuration not stated)	5.826%
Cc1cc(CS(=O)(=O)N(C)C(C)c2ccc(Cl)cc2)on1 (configuration not stated)	1.246%
O=C(c1ccc(-n2cccn2)nc1)N1CCC(c2ccn[nH]2)C1 (configuration not stated)	151%
O=C(O)C(F)(F)F.O=C(O)[C@]12CCCN(Cc3ccoc3)C[C@H]1CN(c1ncccn1)C2	0.4182%
OC1(CN2CCCC2)CCCN(Cc2cnc(-c3ccccc3)nc2)C1 (configuration not stated)	1.78%
O=C(O)C(F)(F)F.O=C(c1ccc2[nH]ccc2c1)N1CC[C@@H]2CN(CC3CC3)CCO[C@@H]2C1	-56.17%
CC1=N[C@@]2(CC[C@@H]3CN(CC(=O)N(C)C)C[C@@H]32)C(=O)N1CC(C)C.O=C(O)C(F)(F)F	6.41%
CCN(C)S(=O)(=O)N1CCC(C(O)c2ccc(F)cc2)CC1 (configuration not stated)	-5.224%
CC(C)[C@H]1CN(Cc2ccccn2)C[C@@H]1NC(=O)CC1CCC1	-7.125%
Nc1c(N2CCCCC2)ncnc1N1CCOCC1	114.1%
N#Cc1ccccc1N1CCN(C(=O)NCCN2CCOCC2)CC1	-5.749%
CCCn1nc2c(cc1=O)CN(Cc1cc(C)no1)CC2	7.336%
Cc1nn(C)c(C)c1CN(C)C(=O)C1COc2ccccc2C1 (configuration not stated)	-11.47%
CN(C)CCSc1ccc(NC(=O)c2nccn3ccnc23)cc1	11.77%
Cc1ccc(CN(Cc2[nH]cnc2C)C2CC(C)(C)NC(C)(C)C2)o1.O=C(O)CC(O)(CC(=O)O)C(=O)O	115.3%
Cc1cc(C(=O)NCc2ccc(-c3n[nH]cc3C(=O)N(C)C)cc2)on1	136.2%
Cc1cccc(CN2CCc3onc(Cn4cccc4)c3C2)n1.O=C(O)C(F)(F)F	93.67%
Cc1ccc(-c2c(-c3ccccc3)ncn2CCCN2CCOCC2)o1	-10.17%
